{"source": "ChEMBL document CHEMBL1961873", "about": "“Compounds: GSK PKIS; Assays: Nanosyn kinase panel” (2012)"}
{"target": "Mitogen-activated protein kinase kinase kinase kinase 4 (Homo sapiens) (UniProt O95819)", "sequence (O95819 2-1239 limits assumed)": "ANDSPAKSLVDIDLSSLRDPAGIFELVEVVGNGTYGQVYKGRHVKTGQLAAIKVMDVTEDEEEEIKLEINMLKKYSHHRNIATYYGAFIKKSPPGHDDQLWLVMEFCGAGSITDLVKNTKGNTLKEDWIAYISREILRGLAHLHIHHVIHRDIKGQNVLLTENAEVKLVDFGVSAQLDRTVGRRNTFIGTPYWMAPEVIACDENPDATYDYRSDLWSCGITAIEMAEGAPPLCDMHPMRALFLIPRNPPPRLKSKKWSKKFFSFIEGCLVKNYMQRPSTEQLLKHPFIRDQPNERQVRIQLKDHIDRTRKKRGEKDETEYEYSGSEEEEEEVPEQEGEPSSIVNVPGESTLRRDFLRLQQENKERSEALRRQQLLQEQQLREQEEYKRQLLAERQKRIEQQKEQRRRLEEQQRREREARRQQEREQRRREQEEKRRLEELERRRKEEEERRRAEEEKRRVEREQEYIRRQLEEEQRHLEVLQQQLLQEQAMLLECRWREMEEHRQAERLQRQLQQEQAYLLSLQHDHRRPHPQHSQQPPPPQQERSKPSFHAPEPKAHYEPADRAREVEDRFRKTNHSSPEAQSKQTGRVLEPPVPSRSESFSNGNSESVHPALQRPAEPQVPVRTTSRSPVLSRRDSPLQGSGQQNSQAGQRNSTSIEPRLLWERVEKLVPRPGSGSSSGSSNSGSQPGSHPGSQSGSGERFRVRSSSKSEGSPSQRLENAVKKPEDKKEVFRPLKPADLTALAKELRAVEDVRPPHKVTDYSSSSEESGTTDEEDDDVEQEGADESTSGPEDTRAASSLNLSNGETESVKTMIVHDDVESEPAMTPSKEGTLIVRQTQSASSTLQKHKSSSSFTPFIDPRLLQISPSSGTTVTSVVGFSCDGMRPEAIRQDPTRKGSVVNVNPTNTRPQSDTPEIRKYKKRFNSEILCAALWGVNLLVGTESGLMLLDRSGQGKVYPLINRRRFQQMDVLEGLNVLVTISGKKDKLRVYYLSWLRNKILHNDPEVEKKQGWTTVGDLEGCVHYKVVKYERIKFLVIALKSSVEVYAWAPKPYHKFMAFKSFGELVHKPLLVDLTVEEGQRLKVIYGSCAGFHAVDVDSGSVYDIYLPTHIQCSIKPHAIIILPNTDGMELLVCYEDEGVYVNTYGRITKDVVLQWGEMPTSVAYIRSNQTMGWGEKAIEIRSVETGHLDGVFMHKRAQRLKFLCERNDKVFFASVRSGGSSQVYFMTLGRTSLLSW", "details": "at 0.1 µM", "units": {"inhibition": "%"}}
{"smiles": "Fc1ccc(-c2nc3n(c2-c2ccncc2)CCS3)cc1", "inhibition": 5.82}
{"smiles": "Fc1ccc(-c2ncn(C3CCNCC3)c2-c2ccnc(Oc3ccc4c(c3)OCO4)n2)cc1", "inhibition": 2.42}
{"smiles": "Fc1ccc(-c2c(-c3ccncc3)nc3n2CCS3)cc1", "inhibition": 4.23}
{"smiles": "O=C(Nc1n[nH]c2nc(-c3ccc(O)cc3)c(Br)cc12)C1CC1", "inhibition": 32.2}
{"smiles": "CN(C)CCOc1ccc(-c2cc(-c3ccc4c(c3)CCC4=NO)c(-c3ccncc3)o2)cc1", "inhibition": 0.91}
{"smiles": "COc1ccc(C2=C(N3CCc4ccccc43)C(=O)NC2=O)cc1", "inhibition": 6.97}
{"smiles": "CN(c1ccc(NC(=O)Nc2c(Cl)cccc2Cl)cc1)c1ccnc(Nc2cccc(CS(C)(=O)=O)c2)n1", "inhibition": 34.3}
{"smiles": "Cc1ccc(C(=O)NC2CCC2)cc1-c1ccc(C(=O)NCC2CC2)cc1", "inhibition": 3.19}
{"smiles": "COc1cccc(-n2cnc3c(N/N=C/c4ccncc4)ncnc32)c1", "inhibition": 1.22}
{"smiles": "Cc1ccc(C(=O)NC(C)C)cc1-c1ccc(C(=O)NCC2CC2)cc1", "inhibition": -2.82}
{"smiles": "NC(=O)Cc1ccccc1Oc1nccc(-c2c(-c3ccc(F)cc3)ncn2C2CCNCC2)n1", "inhibition": 5.19}
{"smiles": "O=C1Nc2ccccc2/C1=C/Nc1ccc(-n2cncn2)cc1", "inhibition": 18.5}
{"smiles": "c1ccc(Oc2ccc(Nc3ncc(-c4ccccc4)o3)cc2)cc1", "inhibition": 3.28}
{"smiles": "COc1cc2ncn(-c3cc(OCc4ccccc4C(F)(F)F)c(C(C)=O)s3)c2cc1OC", "inhibition": 4.05}
{"smiles": "COc1ccc2ncn(-c3cc(O[C@H](C)c4ccccc4Cl)c(C(N)=O)s3)c2c1", "inhibition": 4.38}
{"smiles": "CCc1nccc2c1nc(-c1nonc1N)n2CC", "inhibition": 2.56}
{"smiles": "CN(C)c1ccc2c(c1)/C(=C/Nc1ccc(S(N)(=O)=O)cc1)C(=O)N2", "inhibition": 23.9}
{"smiles": "COc1cc2ncn(-c3cc(OCc4cccs4)c(C(N)=O)s3)c2cc1OC", "inhibition": 18.7}
